Reference: PubChem BioAssay AID1159580 (chemical genetic matrix, 2015)
“And” between values parts separate entries of the source, which are not always exact repeats. Equal entries are not always repeated. About 2,000 (36%) of roughly 5,500 compounds were called active. Another 18% or so got no clear call; they are omitted. Cut-off read from the data, not from the text of the source: active = normalized growth mostly below about 0.91 (no sharp cut-off); inconclusive = no clear call, values can overlap the other calls; inactive = mostly above about 0.92. This is one part of the list.

Assay: chemical genetic growth profiling, strain panel (AID 1159580);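 note: tested at 20 µM; growth read once vehicle control cultures reached saturation at 30 °C; 1 = growth at the plate median or of vehicle wells; lower values mean less growth of the strain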
Conditions: S. cerevisiae deletion strains, growth OD
[1] = locus YMR263W, strain SAP30, stronger effect = lower value
[2] = locus YPL241C, strain CIN2, stronger effect = lower value

Measured: normalized growth

Cc1sc2ccccc2c1CC1=NCCN1
inactive: locus YAL040C, strain CLN3, stronger effect = lower value 0.972 | locus YCL061C, strain MRC1 (second series), stronger effect = lower value 0.993 | locus YDR150W, strain NUM1, stronger effect = lower value 0.995 | locus YER002W, strain NOP16, stronger effect = lower value 0.988 | locus YGR078C, strain PAC10, stronger effect = lower value 1 | locus YJR075W, strain HOC1, stronger effect = lower value 1.01 | [1] 1 | locus YNL175C, strain NOP13, stronger effect = lower value 1.03 | locus YNL197C, strain WHI3, stronger effect = lower value 1 | locus YNL224C, strain SQS1, stronger effect = lower value 1 | locus YOR083W, strain WHI5 (second series), stronger effect = lower value 0.982 | [2] 1

c1ccc2c(c1)sc1ccccc12
active: locus YAL013W, strain DEP1, stronger effect = lower value 0.807 | locus YAL026C, strain drs2, stronger effect = lower value 0.832 | locus YAL030W, strain snc1, stronger effect = lower value 0.851 | locus YBL061C, strain skt5, stronger effect = lower value 0.811 | locus YBR009C, strain hhf1, stronger effect = lower value 0.734 | locus YBR023C, strain chs3, stronger effect = lower value 0.867 | locus YBR231C, strain swc5, stronger effect = lower value 0.86 | locus YCL011C, strain gbp2, stronger effect = lower value 0.815 | locus YCL016C, strain dcc1, stronger effect = lower value 0.877 | locus YCL069W, strain vba3, stronger effect = lower value 0.778 | locus YCR088W, strain abp1, stronger effect = lower value 0.905 | locus YDL005C, strain med2, stronger effect = lower value 0.906 | locus YDR001C, strain nth1, stronger effect = lower value 0.894 | locus YDR137W, strain rgp1, stronger effect = lower value 0.427 | locus YDR297W, strain sur2, stronger effect = lower value 0.842 | locus YDR318W, strain mcm21, stronger effect = lower value 0.912 | locus YDR334W, strain swr1, stronger effect = lower value 0.871 | locus YDR335W, strain msn5, stronger effect = lower value 0.781 | locus YDR392W, strain spt3, stronger effect = lower value 0.588 | locus YEL003W, strain gim4, stronger effect = lower value 0.572 | locus YEL061C, strain CIN8 (second series), stronger effect = lower value 0.8 | locus YER015W, strain faa2, stronger effect = lower value 0.765 | locus YER111C, strain swi4, stronger effect = lower value 0.823 | locus YER155C, strain BEM2 (second series), stronger effect = lower value 0.223 | locus YGL173C, strain kem1, stronger effect = lower value 0.827 | locus YGL227W, strain vid30, stronger effect = lower value 0.809 | locus YGL240W, strain doc1, stronger effect = lower value 0.778 | locus YGL253W, strain hxk2, stronger effect = lower value 0.854 | locus YHR013C, strain ard1, stronger effect = lower value 1.25 [resistant] | locus YHR142W, strain chs7, stronger effect = lower value 0.597 | locus YJL092W, strain hpr5, stronger effect = lower value 0.841 | locus YJL095W, strain BCK1 (second series), stronger effect = lower value 0.834 | locus YJL129C, strain trk1, stronger effect = lower value 0.802 | locus YJL164C, strain tpk1, stronger effect = lower value 0.802 | locus YJL166W, strain qcr8, stronger effect = lower value 0.652 | locus YJL187C, strain SWE1, stronger effect = lower value 0.882 | locus YKL160W, strain elf1, stronger effect = lower value 0.845 | locus YKR001C, strain vps1, stronger effect = lower value 0.812 | locus YKR026C, strain gcn3, stronger effect = lower value 0.835 | locus YKR091W, strain srl3, stronger effect = lower value 0.924 | locus YLL001W, strain dnm1, stronger effect = lower value 0.768 | locus YLL026W, stronger effect = lower value 0.814 | locus YLR027C, strain aat2, stronger effect = lower value 0.757 | locus YLR221C, strain rsa3, stronger effect = lower value 0.779 | locus YLR258W, strain gsy2, stronger effect = lower value 0.891 | locus YLR262C, strain YPT6 (second series), stronger effect = lower value 0.315 | locus YLR320W, strain mms22, stronger effect = lower value 0.662 | locus YLR371W, strain rom2, stronger effect = lower value 0.854 | locus YLR418C, strain cdc73, stronger effect = lower value 0.785 | locus YML032C, strain rad52, stronger effect = lower value 0.9 | locus YML120C, strain ndi1, stronger effect = lower value 0.749 | locus YMR058W, strain fet3, stronger effect = lower value 0.774 | locus YMR125W, strain sto1, stronger effect = lower value 0.844 | locus YMR129W, stronger effect = lower value 0.909 | locus YMR205C, strain PFK2, stronger effect = lower value 0.737 | locus YMR223W, strain ubp8, stronger effect = lower value 0.86 | locus YNL071W, strain lat1, stronger effect = lower value 0.613 | locus YNL153C, strain GIM3, stronger effect = lower value 0.728 | locus YNL248C, strain rpa49, stronger effect = lower value 0.748 | locus YNL307C, strain MCK1, stronger effect = lower value 0.849 | locus YNL322C, strain KRE1 (second series), stronger effect = lower value 0.894 | locus YNR049C, strain mso1, stronger effect = lower value 0.915 | locus YOR001W, strain rrp6, stronger effect = lower value 0.714 | locus YOR083W, strain WHI5, stronger effect = lower value 0.812 | locus YOR106W, strain vam3, stronger effect = lower value 0.727 | locus YOR184W, strain ser1, stronger effect = lower value 0.676 | locus YOR265W, strain rbl2, stronger effect = lower value 0.873 | locus YPL051W, strain arl3, stronger effect = lower value 0.776 | locus YPL078C, strain atp4, stronger effect = lower value 0.691 | locus YPL106C, strain sse1, stronger effect = lower value 0.778 | strain wtn01, stronger effect = lower value 0.893
inactive: locus YAL021C, strain ccr4, stronger effect = lower value 1.02 | locus YBR021W, strain FUR4, stronger effect = lower value 1.03 | locus YBR171W, strain sec66, stronger effect = lower value 0.912 | locus YBR229C, strain ROT2, stronger effect = lower value 1 | locus YBR279W, strain paf1, stronger effect = lower value 0.952 | locus YCL029C, strain bik1, stronger effect = lower value 0.973 | locus YDL035C, strain GPR1, stronger effect = lower value 0.99 | locus YDL040C, strain nat1, stronger effect = lower value 0.942 | locus YDL074C, strain BRE1, stronger effect = lower value 0.97 | locus YDL101C, strain DUN1, stronger effect = lower value 0.96 | locus YDL134C, strain PPH21, stronger effect = lower value 0.938 | locus YDL185W, strain tfp1, stronger effect = lower value 0.986 | locus YDL192W, strain arf1, stronger effect = lower value 0.959 | locus YDR069C, strain doa4, stronger effect = lower value 1.02 | locus YDR101C, strain arx1, stronger effect = lower value 0.955 | locus YDR159W, strain sac3, stronger effect = lower value 0.869 | locus YDR162C, strain NBP2, stronger effect = lower value 0.883 | locus YDR195W, strain ref2 1.09 | locus YDR388W, stronger effect = lower value 0.971 | locus YDR502C, strain sam2, stronger effect = lower value 0.928 | locus YEL037C, strain rad23, stronger effect = lower value 0.933 | locus YEL061C, strain CIN8, stronger effect = lower value 0.991 | locus YER016W, strain bim1, stronger effect = lower value 0.957 | locus YER110C, stronger effect = lower value 0.97 | locus YER155C, strain BEM2, stronger effect = lower value 0.946 | locus YER167W, strain BCK2, stronger effect = lower value 0.96 | locus YFR010W, strain ubp6, stronger effect = lower value 0.976 | locus YGL078C, strain dbp3, stronger effect = lower value 0.973 | locus YGL086W, strain mad1, stronger effect = lower value 0.941 | locus YGL167C, strain pmr1, stronger effect = lower value 0.937 | locus YGL248W, strain PDE1, stronger effect = lower value 0.898 | locus YGR135W, strain pre9, stronger effect = lower value 0.929 | locus YGR229C, strain SMI1, stronger effect = lower value 0.917 | locus YGR252W, strain gcn5, stronger effect = lower value 1.02 | locus YHR027C, strain rpn1, stronger effect = lower value 0.922 | locus YHR030C, strain SLT2, stronger effect = lower value 0.978 and 0.997 | locus YHR079C, strain IRE1 (second series), stronger effect = lower value 0.957 | locus YHR079C, strain IRE1, stronger effect = lower value 0.996 | locus YHR094C, strain hxt1, stronger effect = lower value 0.972 | locus YHR129C, strain ARP1, stronger effect = lower value 0.981 | locus YHR200W, strain rpn10, stronger effect = lower value 0.97 | locus YIL066C, strain RNR3, stronger effect = lower value 0.994 | locus YIL073C, strain SPO22, stronger effect = lower value 0.951 | locus YIL125W, strain kgd1, stronger effect = lower value 0.962 | locus YIR030C, strain dcg1, stronger effect = lower value 0.957 | locus YJL095W, strain BCK1, stronger effect = lower value 0.834 and 1.01 | locus YJL115W, strain asf1, stronger effect = lower value 0.921 | locus YJL134W, strain LCB3, stronger effect = lower value 0.995 | locus YJL154C, strain vps35, stronger effect = lower value 0.924 | locus YJL168C, strain set2, stronger effect = lower value 0.97 | locus YJL187C, strain SWE1 (second series), stronger effect = lower value 0.957 | locus YJR043C, strain POL32, stronger effect = lower value 0.99 | locus YJR066W, strain TOR1, stronger effect = lower value 0.974 | locus YKL009W, strain mrt4, stronger effect = lower value 0.966 | locus YKL068W, stronger effect = lower value 0.973 | locus YKL085W, strain MDH1 (second series), stronger effect = lower value 0.971 | locus YKL085W, strain MDH1, stronger effect = lower value 0.971 | locus YLL041C, strain sdh2, stronger effect = lower value 0.935 | locus YLR039C, strain RIC1, stronger effect = lower value 0.735 | locus YLR058C, strain SHM2, stronger effect = lower value 0.968 | locus YLR102C, strain apc9, stronger effect = lower value 0.974 | locus YLR113W, strain HOG1, stronger effect = lower value 1.02 | locus YLR262C, strain YPT6, stronger effect = lower value 0.656 | locus YLR268W, strain sec22, stronger effect = lower value 0.897 | locus YLR330W, strain CHS5, stronger effect = lower value 0.95 | locus YLR342W, strain FKS1 (second series), stronger effect = lower value 1.03 | locus YLR342W, strain FKS1, stronger effect = lower value 0.959 | locus YLR357W, strain rsc2, stronger effect = lower value 0.909 | locus YLR370C, strain arc18, stronger effect = lower value 0.929 | locus YLR384C, strain iki3, stronger effect = lower value 0.939 | locus YML016C, strain PPZ1, stronger effect = lower value 0.988 | locus YML124C, strain tub3, stronger effect = lower value 0.971 | locus YMR078C, strain ctf18, stronger effect = lower value 0.967 | locus YMR231W, strain pep5, stronger effect = lower value 0.967 | [1] 0.954 | locus YMR307W, strain GAS1, stronger effect = lower value 0.869 | locus YNL067W, strain RPL9B, stronger effect = lower value 0.955 | locus YNL128W, strain TEP1, stronger effect = lower value 0.965 | locus YNL183C, strain NPR1, stronger effect = lower value 0.96 | locus YNL209W, strain ssb2, stronger effect = lower value 0.948 | locus YNL233W, strain BNI4, stronger effect = lower value 0.873 | locus YNL250W, strain rad50, stronger effect = lower value 0.974 | locus YNL271C, strain bni1, stronger effect = lower value 0.95 | locus YNL298W, strain CLA4, stronger effect = lower value 0.929 | locus YNR052C, strain pop2, stronger effect = lower value 0.991 | locus YOL012C, strain htz1 0.804 | locus YOL147C, strain pex11, stronger effect = lower value 0.953 | locus YOR061W, strain CKA2, stronger effect = lower value 0.994 | locus YOR069W, strain VPS5, stronger effect = lower value 0.996 | locus YOR070C, strain gyp1, stronger effect = lower value 0.937 | locus YOR080W, strain dia2, stronger effect = lower value 0.948 | locus YOR136W, strain idh2, stronger effect = lower value 0.951 | locus YOR144C, strain elg1, stronger effect = lower value 0.972 | locus YOR231W, strain MKK1, stronger effect = lower value 1.03 | locus YOR270C, strain vph1, stronger effect = lower value 1.02 | locus YOR290C, strain snf2, stronger effect = lower value 0.891 | locus YOR316C, strain cot1, stronger effect = lower value 0.966 | locus YPL240C, strain hsp82, stronger effect = lower value 0.934 | [2] 0.999 | locus YPL256C, strain CLN2, stronger effect = lower value 0.984 | locus YPR119W, strain clb2, stronger effect = lower value 0.965 | locus YPR141C, strain kar3, stronger effect = lower value 0.959 | locus YPR163C, strain tif3, stronger effect = lower value 0.983 | locus YPR167C, strain met16, stronger effect = lower value 0.972
